Measurements as given in the supplement of paper PMC10849652.
About 8,800 targets were measured; listed, in parts, are those with a hit and a random draw of the rest. About 0.5% of all pairs of compound and target were hits. Unmarked numbers belong to inactive results.

Experiments:
Assay in all cases: log2 fold change, soluble protein after heating vs DMSO (PISA); higher = thermal stabilisation; K562 lysate, 10 uM; active = over 0.2 and 3.5 SD of the protein, either way, in both replicates (recomputed)
[1] = compound: CC(=O)c1cnc2ccc(-c3cc(Cl)c(O)c(Cl)c3)nc2c1N[C@H]1CC[C@H](CN(C)C)CC1
Procedure, shortened: (§1)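 Log-two fold change in thermal stability relative to solvent controls is reported from duplicates. For each sample, crude K562 extract from dounce-homogenised pellets in PBS pH 7.4 with 1 mM MgCl2, at 1 mg/mL protein, was treated with 10 μM compound for 30 min. Aliquots heated for 3 min across 48°C-58°C were pooled, brought to 0.5% NP-40 at 4°C and cleared at 21,000xg for 90 min. The supernatant was quantified by TMTpro 16plex LC-MS/MS with channel sums equalised.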

[2] = compound: CC(C)(C)Cn1c(N)nc2ccc(-c3[nH]c(C(C)(C)C)nc3-c3ccc(F)cc3)nc21 [ralimetinib]
Procedure, shortened: as §1

[3] = compound: CC(C)(O)CC(=O)NCCn1ccc2ncnc(Nc3ccc(Oc4cccc(C(F)(F)F)c4)c(Cl)c3)c21
Procedure, shortened: as §1

[4] = compound: CC(C)C1=C2N=C(C=C(N2N=C1)NCC3=CC=CC=C3)NCCCCCCN
Procedure, shortened: as §1

[5] = compound: CC1=C(C(CC(=O)N1)C2=CC=C(C=C2)C(F)(F)F)C(=O)NC3=C(C=C4C(=C3)C=NN4)F
Procedure, shortened: as §1

[6] = compound: CC1=C(C2=C(C=C1)C(=O)C3=CC=CC=C3N2CCCN)C
Procedure, shortened: as §1

[7] = compound: CC1=C(C=C(C=C1)NC(=O)C2=CC(=CC=C2)C(C)(C)C#N)NC3=CC4=C(C=C3)N=CN(C4=O)C
Procedure, shortened: as §1

[8] = compound: CC1=C(C=C(C=C1)NC(=O)C2=CC(=CC=C2)N(C)C)NC(=O)C3=CC=C(C=C3)O
Procedure, shortened: as §1

[9] = compound: CC1=CC=C(C=C1)SC2=C3C=C(SC3=CN=C2)C(=O)N
Procedure, shortened: as §1

[10] = compound: CCCS(=O)(=O)Nc1ccc(F)c(C(=O)c2c[nH]c3ncc(Cl)cc23)c1F
Procedure, shortened: as §1

[11] = compound: CC[C@@H]1C(=O)N(C)c2cnc(Nc3ccc(C(=O)N[C@H]4CC[C@H](N5CCN(CC6CC6)CC5)CC4)cc3OC)nc2N1C(C)C [volasertib]
Procedure, shortened: as §1

[12] = compound: CCn1c(C(=O)N(C2CC2)C2CC2)cc2c3c(ncn3C)c(Nc3cc(C)n(C)n3)nc21
Procedure, shortened: as §1

[13] = compound: CCn1cc(-c2ccnc3[nH]c(-c4cccc(CN(C)C)c4)cc23)c(-c2ccc(NC(=O)N(C)C)cc2)n1
Procedure, shortened: as §1

[14] = compound: CN1CCC(CNc2ccc3ncc(-c4cccc(OC(F)(F)F)c4)n3n2)CC1
Procedure, shortened: as §1

[15] = compound: CN1CCN(CCOc2cc(OC3CCOCC3)c3c(Nc4c(Cl)ccc5c4OCO5)ncnc3c2)CC1 [saracatinib]
Procedure, shortened: as §1

[16] = compound: CN1CCN(c2nc(C3=C(c4c[nH]c5ccccc45)C(=O)NC3=O)c3ccccc3n2)CC1 [sotrastaurin]
Procedure, shortened: as §1

[17] = compound: C=CC(=O)N1CCC[C@@H](n2nc(-c3ccc(Oc4ccccc4)cc3)c3c(N)ncnc32)C1 [ibrutinib]
Procedure, shortened: as §1

[18] = compound: CCN(CCCOc1ccc2c(Nc3cc(CC(=O)Nc4cccc(F)c4)[nH]n3)ncnc2c1)CCOP(=O)(O)O [barasertib]
Procedure, shortened: as §1

[19] = compound: CC[C@@H]1C(=O)N(C)c2cnc(Nc3ccc(C(=O)NC4CCN(C)CC4)cc3OC)nc2N1C1CCCC1
Procedure, shortened: as §1

[20] = compound: CCCS(=O)(=O)Nc1ccc(F)c(C(=O)c2c[nH]c3ncc(-c4ccc(Cl)cc4)cc23)c1F [vemurafenib]
Procedure, shortened: as §1

UniProt Q9HCK4, sequence (Q9HCK4 whole entry, looked up): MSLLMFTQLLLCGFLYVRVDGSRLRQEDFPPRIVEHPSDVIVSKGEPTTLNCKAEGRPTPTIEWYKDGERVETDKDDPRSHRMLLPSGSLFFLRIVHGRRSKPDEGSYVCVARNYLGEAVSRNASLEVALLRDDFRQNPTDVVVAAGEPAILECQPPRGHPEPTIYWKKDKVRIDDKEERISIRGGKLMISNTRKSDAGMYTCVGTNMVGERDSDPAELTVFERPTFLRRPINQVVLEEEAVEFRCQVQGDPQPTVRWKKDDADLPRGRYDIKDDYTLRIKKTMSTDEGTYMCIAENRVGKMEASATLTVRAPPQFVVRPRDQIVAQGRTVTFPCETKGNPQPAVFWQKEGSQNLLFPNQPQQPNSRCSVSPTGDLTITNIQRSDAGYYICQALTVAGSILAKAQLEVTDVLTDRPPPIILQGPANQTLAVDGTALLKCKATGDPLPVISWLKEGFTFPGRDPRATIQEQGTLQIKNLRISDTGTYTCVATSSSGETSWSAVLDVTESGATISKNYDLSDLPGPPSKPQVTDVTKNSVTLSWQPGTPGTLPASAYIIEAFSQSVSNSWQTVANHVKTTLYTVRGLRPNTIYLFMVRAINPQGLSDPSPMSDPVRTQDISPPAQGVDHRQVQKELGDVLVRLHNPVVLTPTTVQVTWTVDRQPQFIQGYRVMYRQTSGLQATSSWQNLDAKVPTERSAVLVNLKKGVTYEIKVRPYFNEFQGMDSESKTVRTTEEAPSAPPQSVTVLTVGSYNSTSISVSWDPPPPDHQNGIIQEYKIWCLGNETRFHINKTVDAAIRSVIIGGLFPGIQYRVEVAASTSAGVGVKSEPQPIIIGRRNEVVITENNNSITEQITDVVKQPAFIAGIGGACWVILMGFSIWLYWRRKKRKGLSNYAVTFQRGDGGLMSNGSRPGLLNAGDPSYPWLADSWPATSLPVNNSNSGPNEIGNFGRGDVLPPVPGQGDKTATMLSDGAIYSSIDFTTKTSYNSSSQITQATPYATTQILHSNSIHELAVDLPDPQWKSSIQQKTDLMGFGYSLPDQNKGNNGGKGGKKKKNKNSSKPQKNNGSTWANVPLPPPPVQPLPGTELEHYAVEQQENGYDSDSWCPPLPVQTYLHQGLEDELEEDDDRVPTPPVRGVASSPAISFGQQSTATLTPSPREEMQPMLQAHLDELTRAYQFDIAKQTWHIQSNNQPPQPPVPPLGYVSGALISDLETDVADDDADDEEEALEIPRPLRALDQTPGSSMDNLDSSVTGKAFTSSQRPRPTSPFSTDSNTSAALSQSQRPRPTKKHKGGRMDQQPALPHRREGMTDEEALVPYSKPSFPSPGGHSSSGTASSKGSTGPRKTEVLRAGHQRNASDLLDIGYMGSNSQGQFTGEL
UniProt Q86X10, sequence (Q86X10 whole entry, looked up): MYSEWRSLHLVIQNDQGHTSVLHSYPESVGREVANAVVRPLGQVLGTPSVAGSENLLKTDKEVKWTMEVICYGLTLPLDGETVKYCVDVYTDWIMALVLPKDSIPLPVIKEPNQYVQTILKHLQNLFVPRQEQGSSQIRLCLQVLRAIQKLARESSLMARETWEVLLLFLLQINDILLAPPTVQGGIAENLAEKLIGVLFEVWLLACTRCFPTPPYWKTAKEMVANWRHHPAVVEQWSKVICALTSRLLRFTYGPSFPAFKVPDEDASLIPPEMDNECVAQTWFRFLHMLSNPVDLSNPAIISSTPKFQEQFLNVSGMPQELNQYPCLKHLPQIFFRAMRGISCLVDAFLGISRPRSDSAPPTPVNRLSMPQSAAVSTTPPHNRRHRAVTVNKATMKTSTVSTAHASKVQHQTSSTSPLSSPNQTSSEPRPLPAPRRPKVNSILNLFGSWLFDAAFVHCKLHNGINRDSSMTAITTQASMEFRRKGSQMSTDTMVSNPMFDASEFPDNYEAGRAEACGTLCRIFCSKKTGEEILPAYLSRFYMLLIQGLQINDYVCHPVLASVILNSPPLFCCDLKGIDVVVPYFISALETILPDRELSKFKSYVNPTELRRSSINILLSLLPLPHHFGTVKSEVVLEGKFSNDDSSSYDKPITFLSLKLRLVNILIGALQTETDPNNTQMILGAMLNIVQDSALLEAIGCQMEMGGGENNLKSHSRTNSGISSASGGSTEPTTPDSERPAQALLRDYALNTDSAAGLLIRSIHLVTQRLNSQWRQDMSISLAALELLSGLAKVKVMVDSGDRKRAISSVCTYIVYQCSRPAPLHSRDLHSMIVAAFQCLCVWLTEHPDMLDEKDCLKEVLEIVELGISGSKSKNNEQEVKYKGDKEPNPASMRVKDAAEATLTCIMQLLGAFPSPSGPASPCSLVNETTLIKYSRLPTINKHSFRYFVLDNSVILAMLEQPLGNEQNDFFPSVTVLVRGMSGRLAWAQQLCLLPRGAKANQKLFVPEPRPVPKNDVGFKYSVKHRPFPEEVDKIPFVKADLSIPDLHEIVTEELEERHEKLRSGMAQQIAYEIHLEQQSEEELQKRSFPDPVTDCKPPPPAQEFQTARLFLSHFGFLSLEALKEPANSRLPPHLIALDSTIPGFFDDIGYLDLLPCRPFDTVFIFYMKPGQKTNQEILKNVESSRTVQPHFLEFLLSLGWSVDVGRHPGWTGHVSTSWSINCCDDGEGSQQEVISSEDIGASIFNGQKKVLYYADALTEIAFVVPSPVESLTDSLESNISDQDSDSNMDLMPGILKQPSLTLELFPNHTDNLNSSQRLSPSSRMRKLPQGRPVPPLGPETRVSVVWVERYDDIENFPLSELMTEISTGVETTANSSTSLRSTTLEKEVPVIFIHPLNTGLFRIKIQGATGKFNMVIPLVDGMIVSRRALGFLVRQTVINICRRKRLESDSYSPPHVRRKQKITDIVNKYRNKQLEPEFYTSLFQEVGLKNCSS
UniProt Q96JX3, sequence (Q96JX3 whole entry, looked up): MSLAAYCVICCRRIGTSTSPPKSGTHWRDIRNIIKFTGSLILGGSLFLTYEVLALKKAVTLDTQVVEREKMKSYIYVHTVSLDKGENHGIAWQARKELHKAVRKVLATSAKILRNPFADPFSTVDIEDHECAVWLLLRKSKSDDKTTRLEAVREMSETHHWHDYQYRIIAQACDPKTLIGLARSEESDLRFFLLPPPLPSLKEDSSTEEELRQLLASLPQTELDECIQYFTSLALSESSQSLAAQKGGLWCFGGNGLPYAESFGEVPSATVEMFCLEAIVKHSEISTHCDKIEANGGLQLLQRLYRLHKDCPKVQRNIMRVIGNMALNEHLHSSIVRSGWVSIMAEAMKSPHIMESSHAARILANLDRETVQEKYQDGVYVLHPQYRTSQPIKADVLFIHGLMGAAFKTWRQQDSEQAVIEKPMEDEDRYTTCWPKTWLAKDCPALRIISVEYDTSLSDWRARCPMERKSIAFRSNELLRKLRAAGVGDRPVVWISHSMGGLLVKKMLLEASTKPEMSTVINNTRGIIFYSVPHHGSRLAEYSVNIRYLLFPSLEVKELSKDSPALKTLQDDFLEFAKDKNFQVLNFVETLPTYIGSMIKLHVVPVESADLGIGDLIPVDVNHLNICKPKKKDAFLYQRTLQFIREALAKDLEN
UniProt Q8IUH3, sequence (Q8IUH3 whole entry, looked up): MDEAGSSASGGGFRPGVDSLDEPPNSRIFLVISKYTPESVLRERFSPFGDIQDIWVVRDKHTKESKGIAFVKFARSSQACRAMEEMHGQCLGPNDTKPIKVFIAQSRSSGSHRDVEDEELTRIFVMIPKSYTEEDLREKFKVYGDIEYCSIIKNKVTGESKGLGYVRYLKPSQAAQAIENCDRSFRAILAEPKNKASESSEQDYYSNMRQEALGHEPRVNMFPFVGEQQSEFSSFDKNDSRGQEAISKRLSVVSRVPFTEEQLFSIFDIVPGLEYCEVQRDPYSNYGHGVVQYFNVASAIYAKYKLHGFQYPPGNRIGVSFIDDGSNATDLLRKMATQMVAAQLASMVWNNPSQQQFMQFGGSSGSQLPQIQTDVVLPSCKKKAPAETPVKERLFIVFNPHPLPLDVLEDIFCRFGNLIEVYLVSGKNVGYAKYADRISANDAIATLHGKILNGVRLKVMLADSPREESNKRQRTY
UniProt Q8TEB9, sequence (Q8TEB9 whole entry, looked up): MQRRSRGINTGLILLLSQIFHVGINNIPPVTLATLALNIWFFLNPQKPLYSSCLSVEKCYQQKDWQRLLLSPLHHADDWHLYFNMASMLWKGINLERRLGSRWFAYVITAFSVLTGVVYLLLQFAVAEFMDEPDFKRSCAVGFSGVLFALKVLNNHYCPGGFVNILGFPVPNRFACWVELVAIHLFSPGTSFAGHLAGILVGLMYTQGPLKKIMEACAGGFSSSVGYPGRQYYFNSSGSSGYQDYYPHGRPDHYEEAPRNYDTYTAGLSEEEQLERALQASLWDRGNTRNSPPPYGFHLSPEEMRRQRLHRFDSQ
UniProt Q9UPW6, sequence (Q9UPW6 whole entry, looked up): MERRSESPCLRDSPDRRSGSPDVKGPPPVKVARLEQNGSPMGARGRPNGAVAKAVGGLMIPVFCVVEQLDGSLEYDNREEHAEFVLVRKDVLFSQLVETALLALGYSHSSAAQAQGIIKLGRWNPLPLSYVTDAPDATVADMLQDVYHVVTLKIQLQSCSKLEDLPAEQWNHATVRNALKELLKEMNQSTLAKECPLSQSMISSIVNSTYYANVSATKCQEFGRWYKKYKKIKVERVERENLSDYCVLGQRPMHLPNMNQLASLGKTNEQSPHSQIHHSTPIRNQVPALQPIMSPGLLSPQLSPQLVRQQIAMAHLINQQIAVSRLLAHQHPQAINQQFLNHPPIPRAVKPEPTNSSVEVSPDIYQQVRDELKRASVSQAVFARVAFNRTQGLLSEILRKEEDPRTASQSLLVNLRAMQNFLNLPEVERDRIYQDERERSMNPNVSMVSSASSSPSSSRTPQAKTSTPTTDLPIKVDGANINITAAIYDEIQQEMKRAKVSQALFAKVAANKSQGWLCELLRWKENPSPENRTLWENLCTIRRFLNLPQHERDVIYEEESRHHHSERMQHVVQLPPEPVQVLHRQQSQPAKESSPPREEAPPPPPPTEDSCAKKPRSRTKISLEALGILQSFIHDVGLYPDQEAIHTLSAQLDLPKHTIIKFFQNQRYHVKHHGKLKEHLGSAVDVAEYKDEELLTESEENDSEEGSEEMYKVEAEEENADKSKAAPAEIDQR

| Target | log2 fold change [1] | log2 fold change [2] | log2 fold change [3] | log2 fold change [4] | log2 fold change [5] | log2 fold change [6] | log2 fold change [7] | log2 fold change [8] | log2 fold change [9] | log2 fold change [10] | log2 fold change [11] | log2 fold change [12] | log2 fold change [13] | log2 fold change [14] | log2 fold change [15] | log2 fold change [16] | log2 fold change [17] | log2 fold change [18] | log2 fold change [19] | log2 fold change [20] |
| --- | --- | --- | --- | --- | --- | --- | --- | --- | --- | --- | --- | --- | --- | --- | --- | --- | --- | --- | --- | --- |
| RNPC3 (UniProt Q96LT9) | 0.017 | 0.02 | -0.029 | -0.122 | -0.027 | -0.015 | -0.028 | 0.054 | -0.003 | -0.02 | 0.019 | -0.119 | -0.009 | -0.032 | -0.022 | -0.074 |  |  |  |  |
| RALGAPB isoform 3 (UniProt Q86X10) |  |  |  |  |  | -0.087 |  |  |  |  |  |  | -0.139 | 0.004 | -0.343 |  | 0.106 | -0.005 | -0.076 |  |
| RNASEH2B, A0A1B0GUE7 | -0.017 |  |  |  | -0.12 |  |  |  | 0.09 | -0.061 | -0.064 |  |  |  |  |  |  |  |  |  |
| RHOU (UniProt Q7L0Q8) | -0.007 | 0.057 | 0.009 | 0.066 | 0.012 | 0.015 | -0.003 | 0.019 | 0.045 | -0.059 | 0.008 | -0.006 | 0.173 | 0.015 | -0.027 | 0.036 |  |  | -0.122 | -0.04 |
| RNF24 isoform 2 (UniProt Q9Y225) |  |  |  | 0.33 | -0.026 |  | 0.092 |  |  |  |  |  | 0.033 | -0.084 |  | 0.025 | -0.051 | 0.122 |  |  |
| SATB2 (UniProt Q9UPW6) | -0.005 | 0.037 | -0.004 | -0.029 | -0.007 | -0.023 | -0.027 | 0.002 | 0.047 | 0 | 0.007 | 0.009 | 0.074 | 0.016 | -0.026 | 0.032 |  |  | 0.023 | 0.002 |
| RBM45 (UniProt Q8IUH3) | -0.077 |  |  |  | -0.127 |  | 0.038 |  | 0.487 (active) | 0.12 | -0.207 |  | 0.128 | -0.015 |  | 0.077 |  |  |  |  |
| ROBO2 isoform 3 (UniProt Q9HCK4) | -0.015 | 0.103 | -0.287 | -0.045 |  |  | 0.022 | 0.177 | -0.053 | 0.071 | 0.045 | 0.523 (active) |  |  |  | -0.001 |  |  |  |  |
| SEC16A isoform 3 (UniProt O15027) |  | -0.283 | -0.122 |  |  | -0.006 |  | -0.023 |  |  |  | 0.231 |  |  | 0.068 |  |  |  |  |  |
| SERAC1 (UniProt Q96JX3) |  |  |  | -0.115 | 0.051 | -0.193 |  |  |  |  |  |  | -0.061 | 0.051 | -0.096 |  | 0.066 | 0.142 | 0.1 |  |
| QSER1, A0A3B3IRW6 | -0.047 | -0.014 | -0.021 | -0.009 | -0.001 | 0.037 | 0.009 | 0.087 | -0.087 | 0.045 | -0.028 | 0.043 |  |  | -0.036 | -0.014 |  |  | -0.044 | -0.042 |
| RBBP7 (UniProt C9J7L0) |  |  |  |  | -0.187 |  |  |  |  |  |  |  |  |  |  |  |  |  |  |  |
| RHBDD1 (UniProt Q8TEB9) | -0.518 (active) |  |  |  |  |  |  |  | 0.038 | -0.08 | -0.074 |  | 0.016 | -0.029 |  |  | -0.059 | -0.05 | -0.16 | 0.105 |
| SEMA4G isoform 2 (UniProt Q9NTN9) |  |  |  | -0.013 |  | -0.021 | -0.137 |  |  |  |  |  | -0.072 | 0.04 | -0.227 | 0.004 |  |  | -0.059 | 0.042 |
| RNASEH1 (UniProt O60930) |  |  |  |  |  |  |  |  |  |  |  |  | -0.023 | -0.002 |  |  |  |  |  |  |
| SAP30 (UniProt O75446) | 0.033 |  |  |  | 0.101 | -0.007 | 0.016 |  | 0.006 | 0.006 | -0.054 |  | 0.103 | -0.022 | 0.016 | -0.013 | 0.058 | 0.051 | 0.063 | -0.016 |
| RDH11 (UniProt Q8TC12) | -0.021 | 0.005 | -0.043 | 0.068 | -0.013 | -0.039 | -0.037 | -0.039 | -0.111 | 0.088 | -0.13 | 0.069 | -0.213 | 0.082 | 0.021 | 0.022 |  |  | -0.115 | 0.055 |
